Source: PubChem (The Scripps Research Institute Molecular Screening Center)
Most compounds without a hit are left out; they make up all but 3.5% or so of the library.
FBW7 activator = activators of human E3 ligase FBW7. Q969H0. AlphaScreen FBW7–phospho-cyclin E peptide binding, activator screen. normalized activity (activation), % at 26.1 µM. actives 0.13% (n = 650,000). AID 1259310; in the data active = normalized activity above about 1.9%;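 also: purified mutant Fbw7 with reduced substrate affinity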
MITF primary = human MITF inhibition, primary screen. O75030. AlphaScreen MITF homodimerization, bead proximity signal. inhibition, % at 2.6 µM. actives 0.91% (n = 650,000). AID 1259374; in the data active = inhibition above about 50%;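 also: 0% = vehicle wells with protein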
GPR151 activ = activators of human GPR151; PathHunter beta-arrestin GPR151 cells, luminescence; activation, % at 11.2 µM; actives 1% (n = 650,000); AID 1508602; in the data active = activation above about 4.9%;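 also: 0% = median of compound wells and 100% = cells with positive control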
Target sequence (Q8TDV0 whole entry, looked up): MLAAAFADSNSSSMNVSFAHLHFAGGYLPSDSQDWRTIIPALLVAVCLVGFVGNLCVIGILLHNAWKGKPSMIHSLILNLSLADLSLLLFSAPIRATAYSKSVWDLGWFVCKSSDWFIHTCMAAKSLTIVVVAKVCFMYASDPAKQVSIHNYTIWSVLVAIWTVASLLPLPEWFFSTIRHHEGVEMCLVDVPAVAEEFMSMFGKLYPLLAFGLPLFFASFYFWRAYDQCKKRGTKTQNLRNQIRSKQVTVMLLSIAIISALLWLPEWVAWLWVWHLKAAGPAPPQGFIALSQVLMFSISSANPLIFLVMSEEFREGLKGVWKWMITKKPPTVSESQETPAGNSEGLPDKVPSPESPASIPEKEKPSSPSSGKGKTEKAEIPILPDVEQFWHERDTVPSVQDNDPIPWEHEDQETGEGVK
TEAD-YAP inh = TEAD-YAP interaction inhibition; HEK-TIYL cells, TEAD-Gal4/YAP UAS-luciferase luminescence; inhibition, % at 9.12 µM; actives 1.4% (n = 640,000); AID 1259422; in the data active = inhibition above about 32%;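 also: 0% = median of test compound wells and 100% = reference inhibitor wells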
GPR151 conf act = human GPR151 activation, confirmation screen; 6,700 tested, under 10 active; GPR151 PathHunter beta-arrestin cells, luminescence, 90 min; % of EA-reagent control over plate median; AID 1508609; activation, % at 11.2 µM; shares compounds with GPR151 activ;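 active = mean percent activation across replicates above the confirmation screen cutoff of 4.91%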
GPR119 counter = counter-screen for GPR151 activators: effect on human GPR119. shares compounds with GPR151 activ. GPR119 PathHunter beta-arrestin cells, luminescence, 90 min; 0 = compound-well median, 100 = enzyme-acceptor control. activation, % at 11.2 µM. actives 0.3% (n = 6,700). AID 1508611;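 active = mean percent activation in the counterscreen above 29.09%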;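 also: counterscreen on off-target GPR119 to flag nonselective hits from the GPR151 activator screen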
* = called active by the depositor; · = not tested or not shown; ! = not active in a repeat.

SMILES	FBW7 activator	MITF primary	GPR151 activ	TEAD-YAP inh	GPR151 conf act	GPR119 counter
Cn1c(=O)c2c(nc(NCCO)n2Cc2ccc(Br)cc2)n(C)c1=O	0	6	5.5*	21	1	4
CC(=NCCCn1cnc2c1c(=O)n(C)c(=O)n2C)N(C)C	0	14	6.4*	-2	0	1
Cc1ccc(C)c(/C=N/Nc2nc(C)cc(=O)[nH]2)c1	0	6	0	-4	·	·
O=C(NCc1nc2ccccc2[nH]1)c1ccc2nc(Nc3ccc4ncccc4c3)sc2c1	0	5	6.3*	-22	1	-3
O=C(O)c1cccc(-c2cnc3ccc(NC4CCOCC4)nn23)c1	0	-7	0	-9	·	·
CCOc1ccc(NC(=O)c2c(Cl)ccc(Cl)c2OC)cc1	0	1	-1	9	·	·
Cc1cc(NC(=O)CN2CCOCC2)c2ccccc2n1	0	-5	1	-3	·	·
Cc1ccccc1NC(=O)c1ccc(S(=O)(=O)NCc2ccccc2)c(C)c1	0	-7	0	-9	·	·
C=Cc1ccc(Cn2c(C)c(CNCCC3=CCCCC3)c(C(=O)O)c2C)cc1	0	16	6.3*	-2	-1	-9
COC(=O)c1ccc(C2Oc3c(OC)cccc3C3CC(c4ccc(OC)cc4)=NN32)cc1 (configuration not stated)	0	-4	-1	-43	·	·
CCOc1cc(/C=N/Nc2nc3c(c(=O)[nH]c(=O)n3C)n2CC(C)C)ccc1O	0	4	6.6*	1	1	5
Cc1cc(C)cc(N(C(C)C(=O)O)S(C)(=O)=O)c1 (configuration not stated)	0	10	5.5*	-14	0	9
O=C(Oc1cccc(OC(=O)c2ccccc2F)c1)c1ccccc1F	0	-7	5.6*	5	0	-12
Cc1cc(C)cc(NCc2ccccn2)c1	0	17	0	7	·	·
COc1cc(CN2CCNC(=O)C2CC(=O)N(C)Cc2ccno2)cc(OC)c1 (configuration not stated)	0	-1	6.1*	9	0	-2
Cc1c(C(=O)N2CCN(c3ccccc3Cl)CC2)nnn1-c1nc2c(s1)CCCC2	0	-6	9.4*	1	1	-3
N#CCSc1nc2ccccc2c(=O)n1Cc1ccc2c(c1)OCO2	0	3	5.1*	-1	0	-1
COc1cccc(-c2cc(C(=O)NCCCn3ccnc3)c3ccccc3n2)c1	0	3	7.2*	8	2	13
COc1cc2oc(=O)cc(C)c2cc1OC	0	6	0	5	·	·
Cc1sc2nc(C(C)C)n3c(SCC(=O)NNC(=O)C(C)C)nnc3c2c1C	0	6	7.4*	3	1	8
CCCCc1ccc(C2=N/C(=C\C(C)=C\c3ccccc3)C(=O)O2)cc1	0	9	1	-8	·	·
Cc1ccc(S(=O)(=O)/N=C(\CN2CCCCC2)N2CCCCC2)cc1	0	5	5.4*	2	0	-6
Cc1ccc(OC(C)C(=O)NCc2ccc3c(c2)OCO3)cc1C (configuration not stated)	0	5	-1	-8	·	·
COC(=O)C1=C(O)/C(=C\c2ccc(F)cc2)N=C1C	0	-6	8.6*	6	1	-7
O=C(CSc1nc2ccccc2s1)NCc1ccco1	0	2	6.1*	-4	0	5
CCN(CC)c1nc(Nc2ccc(N3CCOCC3)cc2)nc(Nc2cc(OC)c(OC)c(OC)c2)n1	0	8	9.3*!	-2	0	5
FC(F)(F)c1cccc(-c2cc(NCCCn3ccnc3)nc(-c3ccccn3)n2)c1	-1	21	1	7	·	·
CC(=O)Nc1cccc(N=Cc2cc([N+](=O)[O-])cc(C)c2O)c1	0	4	7.4*	-26	-1	3
COc1cc(C#N)ccc1OCC(=O)Nc1cc(C)on1	0	4	2	-44	·	·
